# Inconclusive results are not listed. A call without a number means that no potency is given here. Activity calls are given as the source filed them. Calls come from the whole dose curve; as a rule, active = well fitted curve in the direction sought with a large enough effect; inconclusive = small, poorly fitted or top-dose-only effect, or another doubt; inactive = no such curve, though single readings can be large; an effect the other way counts as inactive or inconclusive.
# Assays:
# [1] = P-glycoprotein substrates identified in KB-8-5-11 adenocarcinoma cell line, qHTS therapeutic library screen (AID 1346987); note: nearly all actives have a fitted effect of over 65% in size; note: potency is the fitted concentration of half-maximal effect
# Method in brief: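 Luminescence from CellTiter-Glo, read 5 min after addition, quantified survival of KB-8-5-11 (P-gp-overexpressing) cells exposed to compounds for 72 h. AC50 was derived from concentration-response curves.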
# [2] = NS1 protein of Zika virus - qHTS assay to identify small molecule inhibitors in human HEK 293 cells (AID 1347053); note: series mostly up to about 46 µM; nearly all actives have a fitted effect of over 55% in size
# Method in brief: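 Compound-treated (1 h pre-infection) HEK 293 cells infected with ZIKV MR766, MOI = 0.5; after 24 h at 37 C, NS1 read by TR-FRET; data normalized to uninfected and infected controls.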
# [3] = qHTS of pediatric cancer cell lines to identify multiple opportunities for drug repurposing: Primary screen for TC32 cells (AID 1347089); note: nearly all actives have a fitted effect of over 60% in size; note: potency is the fitted concentration of half-maximal effect
# Method in brief: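 Luminescent ATP read-out (CellTiter-Glo) of metabolically active TC32 cells after 48 h exposure. Concentration-response curves came from 11-point (MIPE, 0.78 nM–46 µM) or 8-point (NPC, 0.59 nM–46 µM) primary titrations; follow-up used 11 points.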
# [4] = qHTS of pediatric cancer cell lines to identify multiple opportunities for drug repurposing: Primary screen for DAOY cells (AID 1347090); note: nearly all actives have a fitted effect of over 55% in size; note: potency is the fitted concentration of half-maximal effect
# Method in brief: (§1)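 Eight- or eleven-point concentration series, 48 h treatment at 37 degrees C in growth media; readout CellTiter-Glo luminescence. Potency and efficacy were taken from the concentration-response curves.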
# [5] = qHTS of pediatric cancer cell lines to identify multiple opportunities for drug repurposing: Primary screen for SJ-GBM2 cells (AID 1347091); note: potency is the fitted concentration of half-maximal effect
# Method in brief: as §1
# [6] = qHTS of pediatric cancer cell lines to identify multiple opportunities for drug repurposing: Primary screen for A673 cells (AID 1347092); note: nearly all actives have a fitted effect of over 45% in size; note: potency is the fitted concentration of half-maximal effect
# Method in brief: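 Cell viability of A673 measured by CellTiter-Glo ATP luminescence after 48 hours compound exposure. Dilution series spanned 0.78 nM to 46 µM (MIPE, 11-point) or 0.59 nM to 46 µM (NPC, 8-point); bortezomib 2.3 uM positive control.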
# [7] = qHTS of pediatric cancer cell lines to identify multiple opportunities for drug repurposing: Primary screen for BT-37 cells (AID 1347094); note: potency is the fitted concentration of half-maximal effect
# Method in brief: (§2)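 Primary screen of approved and investigational compounds on cells in growth media at 37 degrees C, 5% CO2. MIPE set at 11-point and NPC set at 8-point dilutions; viability scored by ATP-based luminescence at 48 hours.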
# [8] = qHTS of pediatric cancer cell lines to identify multiple opportunities for drug repurposing: Primary screen for NB-EBc1 cells (AID 1347095); note: potency is the fitted concentration of half-maximal effect
# Method in brief: as §2
# [9] = qHTS of pediatric cancer cell lines to identify multiple opportunities for drug repurposing: Primary screen for U-2 OS cells (AID 1347096); note: nearly all actives have a fitted effect of over 50% in size
# Method in brief: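 Cells (500-1,000/well) in growth media were settled 5 h at 37 degrees C, then given compounds for 48 h. Viability was read as CellTiter-Glo luminescence. Primary runs used MIPE at 11 points (0.78 nM-46 µM) and NPC at 8 points (0.59 nM-46 µM); follow-ups used 11 points.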
# [10] = qHTS of pediatric cancer cell lines to identify multiple opportunities for drug repurposing: Primary screen for SK-N-SH cells (AID 1347098);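 note: DMSO served as neutral control and bortezomib at 2.3 µM as positive control; nearly all actives have a fitted effect of over 65% in size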
# Method in brief: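 Cells (500-1,000/well) rested 5 h, then received compounds for 48 h; metabolically active cells were measured by CellTiter-Glo luminescence. Final concentrations spanned up to 46 µM (MIPE, 11-point) or 0.59 nM-46 µM (NPC, 8-point) in primary screens, 11-point in follow-ups.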
# [11] = qHTS of pediatric cancer cell lines to identify multiple opportunities for drug repurposing: Primary screen for Saos-2 cells (AID 1347097); note: nearly all actives have a fitted effect of over 40% in size; note: potency is the fitted concentration of half-maximal effect
# Method in brief: as §2
# [12] = qHTS of pediatric cancer cell lines to identify multiple opportunities for drug repurposing: Primary screen for SK-N-MC cells (AID 1347093); note: series mostly up to about 46 µM
# Method in brief: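 Metabolically active cells were quantified by ATP-dependent luminescence (CellTiter-Glo, 15 min at room temperature) following 48 h treatment. Cells had been plated at 500-1,000 per well and settled for 5 h beforehand.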
SMILES,Potency [1],Potency [2],Potency [3],Potency [4],Potency [5],Potency [6],Potency [7],Potency [8],Potency [9],Potency [10],Potency [11],Potency [12]
N#CCC(=O)NN,inactive,inactive,inactive,inactive,inactive,inactive,inactive,inactive,inactive,inactive,,
CCOc1cc(OCC)c(C(=O)CCC(=O)O)cc1OCC,inactive,inactive,inactive,inactive,inactive,inactive,inactive,inactive,inactive,inactive,inactive,
O=C1OC2(c3ccccc31)c1cc(Br)c(O)c(Br)c1Oc1c2cc(Br)c(O)c1Br,inactive,inactive,inactive,inactive,inactive,inactive,inactive,inactive,inactive,,,
CC(=O)NC(=O)c1ccccc1O,inactive,inactive,inactive,inactive,inactive,inactive,inactive,inactive,inactive,inactive,inactive,
N[C@H](C(=O)O)[C@@H](O)c1ccc(O)c(O)c1,inactive,inactive,inactive,inactive,inactive,inactive,inactive,inactive,inactive,,inactive,
CN(Cc1ccc(C(C)(C)C)cc1)Cc1cccc2ccccc12,inactive,inactive,inactive,inactive,inactive,inactive,inactive,inactive,inactive,,,
CCC(C(=O)OCCOCCN(CC)CC)c1ccccc1 (stereo not drawn),inactive,inactive,inactive,inactive,inactive,inactive,inactive,inactive,inactive,inactive,,
CCCCCCCCCCCCCCCC(=O)O,inactive,inactive,inactive,inactive,inactive,inactive,inactive,inactive,inactive,inactive,inactive,
CC(C)NCC(O)c1ccc2ccccc2c1 (stereo not drawn),inactive,inactive,inactive,inactive,inactive,inactive,inactive,inactive,inactive,inactive,inactive,
Oc1c(Cl)cc(Cl)c(Cl)c1Cc1c(O)c(Cl)cc(Cl)c1Cl,2.06 µM (active),inactive,7.45 µM (active),8.41 µM (active),4.22 µM (active),21.1 µM (active),9.78 µM (active),4.73 µM (active),,,5.96 µM (active),
CC(C)(C)CC(C)(C)c1ccc(O)c(-n2nc3ccccc3n2)c1,inactive,inactive,inactive,inactive,inactive,inactive,inactive,inactive,inactive,inactive,inactive,
O=C(O)CCc1nc2ccccc2[nH]1,inactive,inactive,inactive,inactive,inactive,inactive,inactive,inactive,inactive,,inactive,
CN1CCC(OC(c2ccccc2)c2ccccc2)CC1,inactive,inactive,inactive,inactive,inactive,inactive,inactive,inactive,inactive,inactive,,
CCc1ccc(C(=O)C(C)CN2CCCCC2)cc1 (stereo not drawn),inactive,inactive,inactive,inactive,inactive,,inactive,inactive,inactive,,,inactive
Nc1ccc(C(=O)NCC(=O)O)cc1,inactive,inactive,inactive,inactive,inactive,inactive,inactive,inactive,inactive,inactive,inactive,
COc1ccc(S(=O)(=O)N2c3ccc(Cl)cc3[C@@](O)(c3ccccc3Cl)[C@H]2C(=O)N2CCC[C@@H]2C(N)=O)cc1OC,inactive,inactive,inactive,inactive,inactive,inactive,inactive,inactive,inactive,inactive,inactive,
O=C1OC(CN2CCOCC2)CN1/N=C/c1ccc([N+](=O)[O-])o1 (stereo not drawn),inactive,inactive,inactive,inactive,inactive,,inactive,inactive,inactive,,inactive,inactive
CC(C)[C@@H]1CC[C@@H](C)CC1=O,inactive,inactive,inactive,inactive,inactive,inactive,inactive,inactive,inactive,,inactive,
COc1ccc2c(c1)c1c3n2CCN(C)C3=NCC1,inactive,inactive,inactive,inactive,inactive,inactive,inactive,inactive,inactive,,inactive,
CCC(Cc1c(I)cc(I)c(N)c1I)C(=O)O (stereo not drawn),inactive,inactive,inactive,inactive,inactive,inactive,inactive,inactive,inactive,inactive,inactive,

SMILES,Potency [1],Potency [2],Potency [3],Potency [4],Potency [5],Potency [6],Potency [7],Potency [8],Potency [9],Potency [10],Potency [11],Potency [12]
CCNC(=O)/C=C/c1cccc(Br)c1,inactive,inactive,inactive,inactive,inactive,,inactive,inactive,inactive,,,inactive
Cc1cc(NS(=O)(=O)c2ccc(N)cc2)nc(C)n1,inactive,inactive,inactive,inactive,inactive,inactive,inactive,inactive,inactive,inactive,,
Cc1cn([C@H]2C[C@H](F)[C@@H](CO)O2)c(=O)[nH]c1=O,inactive,inactive,inactive,inactive,inactive,inactive,,,inactive,inactive,inactive,
CC(=O)NO,inactive,inactive,inactive,inactive,inactive,inactive,inactive,inactive,inactive,inactive,inactive,
CC(=C(CCOC(=O)C(C)C)SSC(CCOC(=O)C(C)C)=C(C)N(C=O)Cc1cnc(C)nc1N)N(C=O)Cc1cnc(C)nc1N,inactive,inactive,inactive,inactive,inactive,inactive,inactive,inactive,inactive,,inactive,
CC(=O)Nc1ccc(CC(=O)O)cc1,inactive,inactive,inactive,inactive,inactive,,inactive,inactive,inactive,,,inactive
NS(=O)(=O)Cc1noc2ccccc12,inactive,inactive,inactive,inactive,inactive,inactive,inactive,inactive,inactive,inactive,,
CCc1cc(Cl)c(OC)c(C(=O)NC[C@@H]2CCCN2CC)c1O,inactive,inactive,inactive,inactive,inactive,,inactive,inactive,inactive,inactive,inactive,
Oc1ccccc1C=NCc1ccccc1,inactive,inactive,inactive,inactive,inactive,,inactive,inactive,inactive,inactive,,
O=C1C(CCS(=O)c2ccccc2)C(=O)N(c2ccccc2)N1c1ccccc1 (stereo not drawn),inactive,inactive,inactive,inactive,inactive,,inactive,inactive,inactive,inactive,inactive,inactive
C=C[C@H]1CN2CC[C@H]1C[C@@H]2[C@@H](O)c1ccnc2ccc(OC)cc12,inactive,inactive,inactive,inactive,inactive,,inactive,inactive,inactive,inactive,inactive,inactive
CCC1NC(=O)c2cc(S(N)(=O)=O)c(Cl)cc2N1 (stereo not drawn),inactive,inactive,inactive,inactive,inactive,,inactive,inactive,inactive,inactive,inactive,inactive
CCCc1ncc(C[n+]2ccccc2C)c(N)n1,inactive,inactive,inactive,inactive,inactive,,inactive,inactive,inactive,inactive,inactive,inactive
COc1ccc(C(=O)c2ccccc2)c(O)c1,inactive,inactive,inactive,inactive,inactive,,inactive,inactive,inactive,inactive,,
O=S(c1cc(Cl)cc(Cl)c1O)c1cc(Cl)cc(Cl)c1O,inactive,inactive,inactive,inactive,,inactive,inactive,,inactive,inactive,16.8 µM (active),
CCCCC(CC)COC(=O)/C=C/c1ccc(OC)cc1 (stereo not drawn),inactive,inactive,inactive,inactive,inactive,,inactive,inactive,inactive,inactive,inactive,inactive
CCOC(=O)c1ccc(N)cc1,inactive,inactive,inactive,inactive,inactive,,inactive,inactive,inactive,inactive,,inactive
NC1CCN(c2nc3c(cc2F)c(=O)c(C(=O)O)cn3-c2ccc(F)cc2F)C1 (stereo not drawn),inactive,inactive,inactive,inactive,inactive,,inactive,inactive,inactive,inactive,,inactive
O=C(O)CCC(=O)Nc1ccc(S(=O)(=O)Nc2nccs2)cc1,inactive,inactive,inactive,inactive,inactive,,inactive,inactive,inactive,,inactive,

# From PubChem BioAssay (NCATS)
